We go through 47 compounds from PubChem BioAssay AID2685 (National Center for Advancing Translational Sciences (NCATS), 2010).

Out of some 320,000 compounds screened, about 2,100 (0.66%) were called active. Roughly 53% stayed inconclusive and do not appear here. Calls follow the shape of the dose curve; as a rule, active = well fitted inhibition curve with a large enough effect in the signal ratio, with a control signal flat (not every such curve was filed as active); inconclusive = small, poorly fitted or top-dose-only effect, or effect the other way, or a change in a side signal; inactive = flat fitted curve, though single readings scatter; the % refers to the signal ratio. The sample as a whole holds a higher share of actives than the screen did.
Potency is read from the fitted curve at half-maximal effect.

A short description of the assay: qHTS Assay for Lipid Storage Modulators in Drosophila S3 Cells.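 As to cell number change: cells counted by Cell Tracker Red CMTPX staining in the red channel.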 As to lipid storage change, negative = inhibition: % is scaled to controls: 0 for no effect and ±100 for the full control effect. The settings on record: BODIPY lipid droplet fluorescence, 18-24 h, cells fed with added oleic acid; cell number change: measured here: cell count max response; series mostly up to 46.1 µM; lipid storage change, negative = inhibition: at the top concentration. In a few lines: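 Drosophila S3 cells loaded with oleic acid (400 uM, as added) and compounds at several concentrations; lipid droplets imaged by 488-nm laser-scanning cytometry, 500–530 nm intensity and object ratio to cell channel. Percent activity normalized to 20 uM Triacsin C.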
(qHTS replaces the single test concentration by a dilution series.)
In the case of `O=C(O)/C=C/C(=O)NCc1ccccn1`, the “lipid storage change, negative = inhibition” value is -9.56% (inactive) and the cell number change stood at -7.29%.
Consider `COc1ccc(OC)c(CN2CCN(C(=O)c3ccc(S(=O)(=O)Nc4ccccc4F)cc3)CC2)c1`, for which the Potency is 13 µM (active) and the cell number change was -20.6%.
For the compound `Cc1c(C(=O)O/N=C(\N)c2ccccn2)cccc1[N+](=O)[O-]`, the “lipid storage change, negative = inhibition” value is 7.81% (inactive) and the cell number change is 7.58%.
Take `CC12CCC(=O)N1C(C(=O)OCC(=O)Nc1cccc(S(=O)(=O)N3CCCCCC3)c1)CS2` (centres undefined): the “lipid storage change, negative = inhibition” value is 8.73% (inactive).
On the same count and under the same terms, the value for `COc1ccc(NC(=O)c2nc(SC)ncc2Cl)cc1` was 20% (inactive).
For the compound `O=C(c1ccc(CS(=O)Cc2ccccc2Cl)o1)N1CCN(c2ccccn2)CC1` (centres undefined), the outcome was inactive.
As to `CCCn1c(N)c(N(CCOC)C(=O)/C=C/c2ccc(C(=O)OC)cc2)c(=O)[nH]c1=O`, the “lipid storage change, negative = inhibition” value was -7.54% (inactive) and the cell number change amounted to -4.64%.
As for `COc1ccccc1CNC(=O)[C@@H]1CCCN1S(=O)(=O)c1ccc(Cl)cc1`, the compound was classed as inactive and the cell number change is -7.14%.
`CCC(Sc1nnc(C)s1)C(=O)Nc1nccs1` (centres undefined): the “lipid storage change, negative = inhibition” value was 11.8% (inactive) and the cell number change was -15.3%.
As for `CSc1ccc(S(=O)(=O)Nc2c(C)cccc2C)cc1`, the outcome was inactive and the cell number change is 1.28%.
As to `O=C(CCCCCNC(=O)N1CCn2c1nc1ccccc12)N[C@@H](C(=O)O)c1ccccc1`, the result was inactive and the cell number change stood at -11.9%.
Take `Cc1cccc(N(CC(=O)Nc2ccccc2F)S(C)(=O)=O)c1`: the Potency was 6.51 µM (active).
On to `Cc1ccc2nc(SCC(=O)N(C)C3CCS(=O)(=O)C3)[nH]c2c1` (centres undefined), for which the Potency was 1.16 µM (active) and the cell number change was 7.53%.
For the compound `CCc1ccc(CNC(=O)C2Cc3cc(S(=O)(=O)N4CCCC4)ccc3N2C(C)=O)cc1` (centres undefined), the Potency was 11.6 µM (active) and the cell number change is -14.2%.
Consider `CCOC(=O)CNC(=O)c1sc(NC(=O)c2ccccc2)nc1C`, for which the “lipid storage change, negative = inhibition” value is 13.4% (inactive) and the cell number change is -2.79%.
Taken in the same sequence, the figures for `C#CCOCCOCCOCCNc1nc(N2CCN(C(=O)[C@H](CCC(=O)O)n3cc(C(N)[C@H](C)CC)nn3)CC2)nc(N2CCN(C(=O)[C@H](CCC(=O)O)n3cc(C(N)[C@H](C)CC)nn3)CC2)n1` (some centres undefined) were -5.28% (inactive) and -3.88%.
Consider `Cc1ccccc1C1C(=O)c2ccccc2C1=O`, for which the Potency was 20.6 µM (active) and the cell number change was 14.4%.
Consider `Cc1cccc2cc3c(N)c(C(=O)Nc4ccc(N5CCOCC5)cc4)sc3nc12`, for which the “lipid storage change, negative = inhibition” value is 5.73% (inactive) and the cell number change was determined as -1.66%.
For the compound `O=C(Cc1cccc2ccccc12)Nc1ccc(N2CCOCC2)cc1`, the “lipid storage change, negative = inhibition” value was -10.4% (inactive) and the cell number change amounted to -1.09%.
For `CCCCC[C@H](O)/C=C/[C@H]1C=CC(=O)[C@@H]1C/C=C\CCCC(=O)O`, the “lipid storage change, negative = inhibition” value was -2.66% (inactive) and the cell number change is 10.2%.
With `CCN(CC)C1CCS(=O)(=O)C1` (centres undefined), the “lipid storage change, negative = inhibition” value was 15.6% (inactive) and the cell number change worked out at 22.1%.
On to `CCOCCCNc1c2c(nc3cc(-c4ccc(F)cc4)nn13)CCC2`, for which the compound was called inactive and the cell number change was 9.58%.
In the case of `COc1ccc(N(C(=O)Cn2nnc(-c3ccc(F)cc3)n2)C(C)C(=O)NC2CCCC2)cc1` (centres undefined), the Potency was 1.3 µM (active) and the cell number change was 10.5%.
As for `COc1cc(C(=O)Nc2cc(-c3cn4cccnc4n3)ccc2C)cc(OC)c1OC`, the compound was classed as inactive and the cell number change was -3.97%.
Consider `CC(C)N1CC2=C(OC(N)=C(C#N)C2c2cccnc2)/C(=C/c2cccnc2)C1` (centres undefined), for which the “lipid storage change, negative = inhibition” value is 11.8% (inactive) and the cell number change was determined as -0.305%.
Regarding `CC(=O)NCC(=O)N(Cc1ccco1)C1(C(=O)NC2CCCC2)CCCCC1`, the “lipid storage change, negative = inhibition” value is 1.93% (inactive) and the cell number change was determined as 17.4%.
On to `O=C(c1ccc(C(F)(F)F)cc1)N1CCN(S(=O)(=O)c2ccc3c(c2)OCCCO3)CC1`, for which the “lipid storage change, negative = inhibition” value was 16.3% (inactive) and the cell number change came to 3.78%.
For `Cc1csc(NC(=O)c2ccccc2)n1`, the call was inactive and the cell number change is 23.7%.
In the case of `O=C(CN1CCN(c2ccc(O)cc2)CC1)Nc1cc(S(=O)(=O)N2CCCCC2)ccc1Cl`, the “lipid storage change, negative = inhibition” value is 10.5% (inactive) and the cell number change amounted to 21%.
On to `COc1ccc(N(C(=O)c2snc(C(N)=O)c2N)C(C(=O)NC2CCCC2)c2cc(OC)ccc2OC)c(OC)c1` (centres undefined), for which the compound was called inactive and the cell number change is -0.901%.
Take `COc1ccc(C2=NS(=O)(=O)N(C)C(C(=O)Nc3cc(C)ccc3O)=C2)cc1OC`: the “lipid storage change, negative = inhibition” value is 4.1% (inactive) and the cell number change amounted to 4.03%.
Take `CN=C1SC(CC(=O)Nc2ccc(F)cc2F)C(=O)N1/N=C/c1ccc(OC(F)F)c(OC)c1` (centres undefined): the “lipid storage change, negative = inhibition” value was -6.72% (inactive) and the cell number change was 8.82%.
`COc1ccc(S(=O)(=O)N(C(=O)c2ccncc2)c2ccc(OC(=O)c3ccncc3)cc2)cc1`: the “lipid storage change, negative = inhibition” value was 2.27% (inactive) and the cell number change turned out to be -3.33%.
As for `Cc1cccc(-c2ccc3ncnc(N(C)Cc4ccco4)c3c2)c1`, the “lipid storage change, negative = inhibition” value was 17% (inactive) and the cell number change was -20.6%.
Take `CCc1ccc(NC(=O)CCC(=O)Nc2nnc(C(F)(F)F)s2)cc1`: the outcome was inactive and the cell number change worked out at 24.4%.
`O=C(NCCCN1CCOCC1)c1ccc2ccccc2c1`: the outcome was “inactive [at 0.0737 µM]”.
`CCOC(=O)C1CCCN(C(=O)c2cc3ncc(Br)cn3n2)C1` (centres undefined): the outcome was inactive and the cell number change was 5.95%.
Consider `COc1cccc(OCc2cc(C(=O)N3CCN(C(C)=O)CC3)no2)c1`, for which the compound was classed as inactive and the cell number change was 19%.
For `COc1cc(CN2CCSCC2)cc(OC)c1OC`, the outcome was inactive and the cell number change is -0.391%.
In the case of `CCN(CC)CCCNC(=O)c1[nH]c(C)c(C(=O)NC2CCCCC2)c1C`, the Potency was 25.9 µM (active) and the cell number change is -5.4%.
For the compound `Cc1cccc(CSC2=CS(=O)(=O)c3ccccc3N2)c1`, the “lipid storage change, negative = inhibition” value is 1.8% (inactive) and the cell number change was 2.06%.
Take `Cc1ccc(OCCC(=O)OCC(=O)Nc2ccc(Cl)cn2)cc1`: the outcome was inactive and the cell number change is -15.3%.
With `O=C(NCc1ccccc1F)c1ccc(S(=O)(=O)N2CCCCCC2)cc1`, the Potency is 18.4 µM (active) and the cell number change is 11.4%.
As for `Cc1sc2nc(-c3cccs3)oc(=O)c2c1C`, the compound was called inactive and the cell number change amounted to 5.53%.
In the case of `COc1ccc(C2=NC(c3ccccc3)CO2)cc1` (centres undefined), the “lipid storage change, negative = inhibition” value was -12.2% (inactive) and the cell number change was -8.42%.
Regarding `COc1ccccc1NC(=O)c1c([N+](=O)[O-])c(C(C)(C)C)nn1C`, the “lipid storage change, negative = inhibition” value was 4.27% (inactive) and the cell number change was 11.1%.
Turning to `O=C(C1CCN(S(=O)(=O)c2cnc[nH]2)CC1)N1CCN(Cc2ccc3c(c2)OCO3)CC1`, the Potency was 5.8 µM (active) and the cell number change is 1.49%.
